Rows were chosen to be rich in hits. Some 5.3% of all compounds tested hit in one or more screens of this group.
ALOX12 inhib – qHTS Assay for Inhibitors of 12-hLO (12-human lipoxygenase). Polyunsaturated fatty acid lipoxygenase ALOX12 (Homo sapiens), P18054. Potency, µM (highest dose often 57.1 µM), inactives show top-dose activity change, negative = inhibition, hits mostly inhibitors. 0.12% of 150,000 active. purified 12-hLO, xylenol orange hydroperoxide absorbance; also: potency is read from the fitted curve at half-maximal effect; nearly all actives have a fitted effect of over 55% in size
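Lipoxygenase turnover measured by absorbance at 573 and 405 nm after Fe-XO development. Human 12hLO 150 nM, arachidonate 40 uM, pH 7.0 Hepes buffer with detergent; 15 min compound preincubation, 30 min reaction.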
IMPase inh – qHTS Assay for Identifying the Cell-Membrane Permeable IMPase Inhibitors; CHO-M1 cells, IP1 accumulation, HTRF TR-FRET ratio; Inositol monophosphatase 1 (Rattus norvegicus), P97697; 120,000 tested, under 10 active; inhibition (IP1 accumulation), % at 46.1 µM; AID 901, 2007; active = well fitted curve in the direction sought with a large enough effect in the signal ratio, not every such curve was filed as active; inconclusive = small, poorly fitted or top-dose-only effect, or a change in a side signal; inactive = no such curve, though single readings can be large or run the other way; the % refers to the signal ratio;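 also: cells stimulated with carbachol in lithium chloride buffer; plate controls were DMSO basal wells for no effect and reference inhibitor wells for full effect; higher means more IMPase inhibition seen as more IP1 and lower FRET ratio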
Target sequence (P97697 whole entry, looked up): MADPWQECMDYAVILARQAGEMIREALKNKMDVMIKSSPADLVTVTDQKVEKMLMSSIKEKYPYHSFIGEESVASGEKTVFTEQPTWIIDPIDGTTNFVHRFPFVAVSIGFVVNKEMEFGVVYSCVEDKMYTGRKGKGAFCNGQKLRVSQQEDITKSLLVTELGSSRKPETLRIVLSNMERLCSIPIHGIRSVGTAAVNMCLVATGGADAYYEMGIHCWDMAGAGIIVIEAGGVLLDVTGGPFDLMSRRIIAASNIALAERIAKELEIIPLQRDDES
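CHO-M1, 2000 cells/well, cultured 16–30 h; cpd up to 46 uM; carbachol (50 uM solution, stimulation buffer w/ 50 mM LiCl, pH 7.4), 30 min 37C; IP-One TR-FRET, 10 min RT; Ex 320/Em 665, 620; Hill-fit AC50.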
HPGD block – qHTS Assay for Inhibitors of HPGD (15-Hydroxyprostaglandin Dehydrogenase) | 15-hydroxyprostaglandin dehydrogenase [NAD(+)] (Homo sapiens), P15428 | purified HPGD, NADH fluorescence kinetic, PGE2 substrate | Potency, µM, for inactives: at the highest dose activity change, negative = inhibition, usual class: inhibitors | 4.3% of 150,000 active; active = well fitted inhibition curve with a large enough effect, not every such curve was filed as active; inconclusive = small, poorly fitted or top-dose-only effect, or another doubt; inactive = no such curve, though single readings can be large or run the other way; also: potency is read from the fitted curve at half-maximal effect
Target sequence (P15428 whole entry, looked up): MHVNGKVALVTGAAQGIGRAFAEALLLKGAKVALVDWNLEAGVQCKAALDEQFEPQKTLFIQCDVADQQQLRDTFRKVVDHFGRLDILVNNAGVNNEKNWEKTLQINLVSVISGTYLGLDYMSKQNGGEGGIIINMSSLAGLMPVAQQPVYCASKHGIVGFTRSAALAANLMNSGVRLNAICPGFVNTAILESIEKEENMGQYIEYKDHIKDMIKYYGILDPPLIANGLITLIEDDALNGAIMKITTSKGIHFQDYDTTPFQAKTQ
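NADH formation kinetics: reaction with 30 uM PGE2 and 1 mM NAD+ (final), 20 nM enzyme, Tris-HCl pH 8 with Tween 20, after 15 min compound preincubation at room temperature. Fluorescence change, last versus first of five reads.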
PNC inhibitor – High Content Assay for Compounds that inhibit the Assembly of the Perinucleolar Compartment. activity change (PNC), negative = inhibition, % at 10 µM. 3.1% of 140,000 active. PC3M PTB-GFP, PNC prevalence imaging, 16 h; active compounds read low;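 active = readout at or below -70, meaning at least 70% loss of cells showing the perinucleolar compartment, a nuclear body marking cancer cells; inconclusive = readout between -30 and a set limit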;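 also: plate controls were DMSO wells for no effect and camptothecin positive control wells for full effect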
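Compounds are pinned in duplicate onto adhered PC3M cells stably expressing GFP-tagged PTB and incubated 16 h at 37 C. Cells are then fixed, nuclei stained with Hoechst, and PNC-positive cells counted.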
IMPase Li cell – qHTS Assay for Identifying the Cell-Membrane Permeable IMPase Inhibitors: Potentiation with Lithium. CHO-M1 cells, IP1 TR-FRET (IP-One), carbachol + lithium. Potency, µM (series often up to 59.4 µM), without a hit: at the top dose activity, negative = IMPase inhibition, hits mostly inhibitors. 0.35% of 210,000 active. AID 1457, 2008;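 also: IP1 builds up when IMPase is blocked and the TR-FRET signal falls; potency is read from the fitted curve at half-maximal effect; plate controls were basal vehicle for no effect and high inhibitor control for full effect; nearly all actives have a fitted effect of over 50% in size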
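Concentration–response in CHO-M1 cells, lithium-potentiated; 30 min at 37C. IP1 detected by competitive TR-FRET after 10 min lysis at RT. Hill-fitted AC50.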
15-hLO-2 inh – qHTS Assay for Inhibitors of 15-hLO-2 (15-human lipoxygenase 2) | AID 881, 2007 | Polyunsaturated fatty acid lipoxygenase ALOX15B (Homo sapiens), O15296 | purified 15hLO-2, xylenol orange hydroperoxide absorbance | 0.56% of 110,000 active | Potency, µM (series often up to 57.1 µM), inactives show at the highest dose activity change, negative = inhibition, hits mostly inhibitors; also: potency is read from the fitted curve at half-maximal effect; nearly all actives have a fitted effect of over 60% in size
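Screening format was qHTS against 50 nM purified 15hLO-2 in Hepes pH 7.5 with detergent. Activity follows hydroperoxide formation from 45 uM arachidonic acid, measured as 573:405 nm absorbance ratio of the ferric-xylenol orange complex.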
* = called active by the depositor; ? = inconclusive; . = no result given; [ ] = remark or other dose. Unless noted, calls follow the shape of the dose curve; as a rule, active = well fitted curve in the direction sought with a large enough effect; inconclusive = small, poorly fitted or top-dose-only effect, or another doubt; inactive = no such curve, though single readings can be large; an effect the other way counts as inactive or inconclusive. Unless noted, % is scaled to controls: 0 for no effect and ±100 for the full control effect.

SMILES	ALOX12 inhib	IMPase inh	HPGD block	PNC inhibitor	IMPase Li cell	15-hLO-2 inh
CCC(CO)NC(=O)c1ccc(-c2nn(C)c(=O)c3ccccc23)cc1 (stereo not drawn)	2.3%	-5.0	31.6µM*	-11.6	19.2%[38.3 µM]	0.4%
Cc1ccc(C(=O)CSc2n[nH]c(-c3ccco3)n2)cc1C	-4.7%	-15.5	5.01µM*	5.2	20.4%[38.3 µM]	-4.6%
COc1ccc2nc(NC(=S)N(C)C)sc2c1	-29.9%	1.7	8.91µM*	61.9	51.2%[38.3 µM]	5.9%
Cc1nc(NC(=O)c2ccc(OCC(C)C)cc2)sc1Cc1ccc2c(c1)OCO2	.	.	.	.	9.8%	.
Cc1cc(-c2nsc(=O)o2)c(S(C)(=O)=O)s1	-0.5%	-6.3	4.47µM*	24.1	-16.4%[38.3 µM]	-14.7%
COc1ccc(-c2csc(/C(C#N)=C(\O)CSc3nccn3C)n2)cc1OC	-14.4%	-3.6	25.1µM*	7.1	1.5%[38.3 µM]	-7.5%
O=C(Cc1nc(-c2ccc([N+](=O)[O-])cc2)cs1)Nc1ccccc1	-2.4%	5.6	-19.3%	-100.0*	21.5%[38.3 µM]	?
O=C(CSc1nnc(SCc2ccc(Cl)cc2)s1)N/N=C/c1c[nH]c2ccccc12	-0.6%	.	-18.1%	-82.5*	-0.7%	.
CS(=O)(=O)N(CC(=O)Nc1ccc2c(c1)OCO2)c1ccc2c(c1)OCO2	-7.3%	8.2	-3.6%	18.0	40.6%[38.3 µM]	-4.0%
COCCNC(=O)CN(c1ccc(OC)c(OC)c1)S(=O)(=O)c1ccc(C)cc1	-7.1%	2.9	-10.3%	-106.0*	-4.2%[38.3 µM]	-4.5%
CCC(C)NC(=O)c1ccccc1NC(=O)c1ccc(CSc2ccccc2)cc1 (stereo not drawn)	-3.5%	0.7	-5.8%	-0.1	3.8%	.
COc1ccc(N(Cc2cc3ccc(C)cc3[nH]c2=O)C(=O)c2ccco2)cc1	-1.0%	5.1	-1.6%	-84.0*	5.0%[38.3 µM]	-18.7%
c1ccc(OCc2nnc3sc(-c4cccs4)nn23)cc1	-4.0%	-13.5	8.91µM*	?	-1.4%[38.3 µM]	-19.7%
O=C(CNS(=O)(=O)/C=C/c1ccccc1)OCC(=O)N1CCC(Cc2ccccc2)CC1	-2.2%	-1.5	-2.9%	-107.4*	-1.1%[38.3 µM]	-2.1%
O=C(NCc1ccccc1)C1CCC1	-4.3%	.	20µM*	?	-4.7%	.
COC(=O)c1c(NC(=O)CN2CCC3(O)CCCCC3C2c2ccc(OC)cc2OC)sc(C)c1C (stereo not drawn)	-13.8%	7.6	20µM*	57.7	-2.2%	.
CCCCCCc1cc2cc(-c3nnc(-c4ccccc4O)o3)c(=O)oc2cc1O	-15.5%	-3.9	-23.2%	14.7	-1.9%[38.3 µM]	25.1µM*
CCC(C)[C@@H](NC(=O)OC(C)(C)C)c1nnc(S(=O)(=O)Cc2cccc(C)c2)o1 (stereo partly drawn)	-10.1%	?	14.1µM*	6.1	6.7%[38.3 µM]	-22.4%
CS(=O)(=O)N(CC(=O)NCc1ccncc1)c1cc(Cl)ccc1Cl	.	.	.	.	-0.8%	.
COc1ccc2c(c1)c1ccccc1n2C	1.2%	-3.9	?	?	32.5%[38.3 µM]	12.4%
COc1ccc(-c2cc(C(=O)N3CCc4ccccc4C3)no2)cc1	.	.	.	.	1.4%	.
O=C(OC1CCOC1=O)c1ccc(Cl)c(S(=O)(=O)N2CCCCC2)c1 (stereo not drawn)	.	.	.	.	4.2%	.
NS(=O)(=O)c1ccc(NC(=S)Nc2ccc(C(=O)N3CCCCC3)cc2)cc1	.	.	.	.	6.8%	.
CC(OC(=O)C1=Cc2ccccc2OC1)C(=O)NC1CCCC1 (stereo not drawn)	6.0%	-0.1[1.84 µM]	-23.1%	-90.4*	46.5%[38.3 µM]	7.2%[11.4 µM]
COC(=O)c1sccc1NC(=O)c1ccncc1	-1.0%	-7.0	-17.7%	21.3	-8.9%[38.3 µM]	-10.9%
SMILES	ALOX12 inhib	IMPase inh	HPGD block	PNC inhibitor	IMPase Li cell	15-hLO-2 inh
COc1ccc(/C=C2\SC(=S)NC2=O)cc1OS(=O)(=O)c1ccc(NC(C)=O)cc1	.	.	.	.	7.1%	.
COc1ccc(Cl)cc1NC(=S)N(CCCN1CCOCC1)Cc1cn(C)c2ccccc12	-7.5%	.	28.2µM*	?	8.9%	.
O=C(O)C1CCCN(S(=O)(=O)c2cccs2)C1 (stereo not drawn)	3.4%	2.2	-14.0%	-100.0*	-0.2%	.
CCC(=O)n1nc(-c2ccccc2)nc1SCC(=O)Nc1ccc(C)cc1	-4.6%	4.1	7.94µM*	71.8	2.5%[38.3 µM]	.
Cc1ccccc1C(C(=O)NC1CCCCC1)N(C(=O)CNC(=O)c1ccco1)c1cccnc1 (stereo not drawn)	.	.	.	.	-1.8%	.
O=C1N=C(N2CCN(c3cccc4ccccc34)CC2)S/C1=C/c1cccs1	-2.9%	6.1	-5.6%	46.6	0.0%	-20.6%
O=C(Nc1cccs1)NC1CCCC1	-18.7%	-8.6	31.6µM*	29.4	22.4%[38.3 µM]	?
CN(c1ccc(C(=O)N2CCCCC2)cc1)S(C)(=O)=O	-1.5%	4.4	10µM*	-28.7	8.6%[38.3 µM]	-1.1%
Cc1nn(-c2ccccc2)c(Cl)c1C(=O)Nc1nnc(C2CCCCC2)s1	5.4%	1.4	-6.9%	?	2.4%[38.3 µM]	16.3%
CCOC(=O)C(NC(=O)c1ccccc1)(N1CCCC1=O)C(F)(F)F (stereo not drawn)	-1.0%	2.1	-14.1%	-84.9*	-14.3%[38.3 µM]	1.9%
CCOC(=O)N1CCN(C(=O)C2CCN(CC3CCCCC3)CC2)CC1	1.3%	.	0.6%	-113.8*	8.6%	.
CCCC(=O)Nc1nc(C)c(-c2csc(Nc3ccccc3C)n2)s1	-12.5%	-1.9	31.6µM*	67.8	4.9%[38.3 µM]	23.7%
COc1ccc(/C=N/NC(=O)CSc2n[nH]c(=O)[nH]c2=O)cc1	-0.6%	?	20µM*	3.6	-2.9%	.
NC(=O)COC(=O)c1ccc(S(=O)(=O)NCc2ccco2)cc1	.	.	.	.	-4.9%	.
CC(C)C(=O)Nc1ccc(C(=O)N2CCCCCC2)cc1	7.1%	2.7	2µM*	-1.6	-4.8%[38.3 µM]	-1.5%
NC(=O)CSc1nnc(COc2ccccc2)n1C1CCCCC1	6.7%	7.7	2.7%	44.9	1.7%[38.3 µM]	4.0%
CCOC(=O)c1c(C)nc2sc3c(=O)n(-c4ccc(OC)cc4)nnc3c2c1-c1ccc(OC)cc1	-10.7%	-0.2	-11.6%	-106.0*	-1.8%[38.3 µM]	-25.6%
O=C1CCCCCCC1Sc1ccccc1[N+](=O)[O-] (stereo not drawn)	-1.5%	9.9	-8.5%	-2.9	24.3%[38.3 µM]	1.5%
Cc1cc(C)c2nc(N3CCC(C(=O)N4CCCC4)CC3)sc2c1	1.4%	2.1	12.6µM*	20.5	21.1%[38.3 µM]	2.7%
